Results reported in publication PMC12820563, “FoxP3 forms a head-to-head dimer in vivo and stabilizes its multimerization on adjacent microsatellites”.
Over roughly 16,000 sequences, “rpm ratio (pull-down/input)” has its median near 0.94; the highest 2% begin near 1.7. The entries come from a sample that favours the highest values as a whole.

target: T1, MBP-FoxP1dN (Mus musculus, UniProt P58462 326-579); assay: PD-seq (MBP pull-down with sequencing); 20 mM Tris-HCl pH 7.5, 100 mM NaCl, 1.5 mM MgCl2, 0.4 uM protein, 0.1 uM dsDNA library, 30 min, room temperature, amylose pull-down; high values mean tight binding; conditions: protein: recombinant; tags: His6-MBP; chain copies: 2; dsDNA, one strand shown
T1 sequence: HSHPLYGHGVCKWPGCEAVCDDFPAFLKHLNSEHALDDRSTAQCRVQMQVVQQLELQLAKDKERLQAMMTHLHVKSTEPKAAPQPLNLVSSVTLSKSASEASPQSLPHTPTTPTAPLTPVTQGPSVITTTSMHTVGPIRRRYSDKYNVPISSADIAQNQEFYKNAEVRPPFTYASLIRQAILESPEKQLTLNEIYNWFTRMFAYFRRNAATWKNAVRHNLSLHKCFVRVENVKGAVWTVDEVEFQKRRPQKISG
In short: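 Binding is the reads-per-million enrichment of pull-down relative to input, pooled across replicates. For this, 0.4 µM His6-MBP-tagged mouse FoxP3 or FoxP1 fragment lacking the N-terminus, made in E. coli, was incubated with 0.1 µM Klenow-filled double-stranded degenerate DNA library for 30 min at room temperature in Tris pH 7.5 buffer with NaCl and MgCl2. Complexes bound to amylose resin were washed three times before proteinase K released the DNA for PCR barcoding and Illumina sequencing.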

First: GATGATTGTTCTCCCAGCTGATGAATTTGGGATGTCGAGTAAACAAATTTTCCTAATCTTTCTGTTCAAGCGCCATCTAC
Second: GATGATTGTTCTCCCAGCTGATGAATTTACCGAATCGAGTAAACAAATTTTCCTAATCTTTCTGTTCAAGCGCCATCTAC
The binding signal of the first is lower: 0.922 RPM ratio (pull-down/input) for the first, 1.37 RPM ratio (pull-down/input) for the second.

Going from “GATGATTGTTCTCCCAGCTGATGAATTGAAAGCATCGAGTAAACAAATTTTCCTAATCTTTCTGTTCAAGCGCCATCTAC” to “GATGATTGTTCTCCCAGCTGATGAATTCACCGGTTCGAGTAAACAAATTTTCCTAATCTTTCTGTTCAAGCGCCATCTAC”, the binding signal falls from 1.2 RPM ratio (pull-down/input) to 0.877 RPM ratio (pull-down/input).

Going from “GATGATTGTTCTCCCAGCTGATGAATTGATCTTATCGAGTAAACAAATTTTCCTAATCTTTCTGTTCAAGCGCCATCTAC” to “GATGATTGTTCTCCCAGCTGATGAATTTGGTATATCGAGTAAACAAATTTTCCTAATCTTTCTGTTCAAGCGCCATCTAC”, the binding signal rises from 1.08 RPM ratio (pull-down/input) to 1.23 RPM ratio (pull-down/input).

Compared with “GATGATTGTTCTCCCAGCTGATGAATTTTAGGGATCGAGTAAACAAATTTTCCTAATCTTTCTGTTCAAGCGCCATCTAC”, “GATGATTGTTCTCCCAGCTGATGAATTCCTATTATCGAGTAAACAAATTTTCCTAATCTTTCTGTTCAAGCGCCATCTAC” is higher in binding signal: 0.823 RPM ratio (pull-down/input) for the first, 1.33 RPM ratio (pull-down/input) for the second.

Compared with “GATGATTGTTCTCCCAGCTGATGAATTATTTGACTCGAGTAAACAAATTTTCCTAATCTTTCTGTTCAAGCGCCATCTAC”, “GATGATTGTTCTCCCAGCTGATGAATTTATTGACTCGAGTAAACAAATTTTCCTAATCTTTCTGTTCAAGCGCCATCTAC” is higher in binding signal: 1.07 RPM ratio (pull-down/input) for the first, 1.85 RPM ratio (pull-down/input) for the second.

First: GATGATTGTTCTCCCAGCTGATGAATTTTATGACTCGAGTAAACAAATTTTCCTAATCTTTCTGTTCAAGCGCCATCTAC
Second: GATGATTGTTCTCCCAGCTGATGAATTATTTGTCTCGAGTAAACAAATTTTCCTAATCTTTCTGTTCAAGCGCCATCTAC
The binding signal of the first is lower: 0.916 RPM ratio (pull-down/input) for the first, 1.66 RPM ratio (pull-down/input) for the second.

Going from “GATGATTGTTCTCCCAGCTGATGAATTTTATGTCTCGAGTAAACAAATTTTCCTAATCTTTCTGTTCAAGCGCCATCTAC” to “GATGATTGTTCTCCCAGCTGATGAATTTATTGTCTCGAGTAAACAAATTTTCCTAATCTTTCTGTTCAAGCGCCATCTAC”, the binding signal rises from 0.899 RPM ratio (pull-down/input) to 1.78 RPM ratio (pull-down/input).

First: GATGATTGTTCTCCCAGCTGATGAATTGTCACCCTCGAGTAAACAAATTTTCCTAATCTTTCTGTTCAAGCGCCATCTAC
Second: GATGATTGTTCTCCCAGCTGATGAATTGAGTTCGTCGAGTAAACAAATTTTCCTAATCTTTCTGTTCAAGCGCCATCTAC
The binding signal of the first is higher: 1 RPM ratio (pull-down/input) for the first, 0.82 RPM ratio (pull-down/input) for the second.

Going from “GATGATTGTTCTCCCAGCTGATGAATTAAGGACATCGAGTAAACAAATTTTCCTAATCTTTCTGTTCAAGCGCCATCTAC” to “GATGATTGTTCTCCCAGCTGATGAATTGATGACCTCGAGTAAACAAATTTTCCTAATCTTTCTGTTCAAGCGCCATCTAC”, the binding signal falls from 1.06 RPM ratio (pull-down/input) to 1.02 RPM ratio (pull-down/input).

Going from “GATGATTGTTCTCCCAGCTGATGAATTGTCCTCCTCGAGTAAACAAATTTTCCTAATCTTTCTGTTCAAGCGCCATCTAC” to “GATGATTGTTCTCCCAGCTGATGAATTTCTAATCTCGAGTAAACAAATTTTCCTAATCTTTCTGTTCAAGCGCCATCTAC”, the binding signal falls from 1.03 RPM ratio (pull-down/input) to 0.82 RPM ratio (pull-down/input).

Going from “GATGATTGTTCTCCCAGCTGATGAATTTCTGTCCTCGAGTAAACAAATTTTCCTAATCTTTCTGTTCAAGCGCCATCTAC” to “GATGATTGTTCTCCCAGCTGATGAATTGTTGACCTCGAGTAAACAAATTTTCCTAATCTTTCTGTTCAAGCGCCATCTAC”, the binding signal rises from 0.915 RPM ratio (pull-down/input) to 1.88 RPM ratio (pull-down/input).

Going from “GATGATTGTTCTCCCAGCTGATGAATTGACCTCCTCGAGTAAACAAATTTTCCTAATCTTTCTGTTCAAGCGCCATCTAC” to “GATGATTGTTCTCCCAGCTGATGAATTGTTGTTCTCGAGTAAACAAATTTTCCTAATCTTTCTGTTCAAGCGCCATCTAC”, the binding signal rises from 0.877 RPM ratio (pull-down/input) to 2.58 RPM ratio (pull-down/input).

First: GATGATTGTTCTCCCAGCTGATGAATTGATGATCTCGAGTAAACAAATTTTCCTAATCTTTCTGTTCAAGCGCCATCTAC
Second: GATGATTGTTCTCCCAGCTGATGAATTGTTGATCTCGAGTAAACAAATTTTCCTAATCTTTCTGTTCAAGCGCCATCTAC
The binding signal of the first is lower: 0.99 RPM ratio (pull-down/input) for the first, 2.06 RPM ratio (pull-down/input) for the second.

Compared with “GATGATTGTTCTCCCAGCTGATGAATTGATCTTCTCGAGTAAACAAATTTTCCTAATCTTTCTGTTCAAGCGCCATCTAC”, “GATGATTGTTCTCCCAGCTGATGAATTGTTGTCCTCGAGTAAACAAATTTTCCTAATCTTTCTGTTCAAGCGCCATCTAC” is higher in binding signal: 0.956 RPM ratio (pull-down/input) for the first, 2.28 RPM ratio (pull-down/input) for the second.

Going from “GATGATTGTTCTCCCAGCTGATGAATTTTTTTTCTCGAGTAAACAAATTTTCCTAATCTTTCTGTTCAAGCGCCATCTAC” to “GATGATTGTTCTCCCAGCTGATGAATTAACAGTTTCGAGTAAACAAATTTTCCTAATCTTTCTGTTCAAGCGCCATCTAC”, the binding signal rises from 0.756 RPM ratio (pull-down/input) to 1.09 RPM ratio (pull-down/input).

First: GATGATTGTTCTCCCAGCTGATGAATTGTAAAAGTCGAGTAAACAAATTTTCCTAATCTTTCTGTTCAAGCGCCATCTAC
Second: GATGATTGTTCTCCCAGCTGATGAATTATGTCGCTCGAGTAAACAAATTTTCCTAATCTTTCTGTTCAAGCGCCATCTAC
The binding signal of the first is lower: 0.943 RPM ratio (pull-down/input) for the first, 1.01 RPM ratio (pull-down/input) for the second.

Compared with “GATGATTGTTCTCCCAGCTGATGAATTCCATAAGTCGAGTAAACAAATTTTCCTAATCTTTCTGTTCAAGCGCCATCTAC”, “GATGATTGTTCTCCCAGCTGATGAATTCTCTGGCTCGAGTAAACAAATTTTCCTAATCTTTCTGTTCAAGCGCCATCTAC” is lower in binding signal: 0.896 RPM ratio (pull-down/input) for the first, 0.769 RPM ratio (pull-down/input) for the second.

First: GATGATTGTTCTCCCAGCTGATGAATTATCGGCTTCGAGTAAACAAATTTTCCTAATCTTTCTGTTCAAGCGCCATCTAC
Second: GATGATTGTTCTCCCAGCTGATGAATTACATGGATCGAGTAAACAAATTTTCCTAATCTTTCTGTTCAAGCGCCATCTAC
The binding signal of the first is lower: 0.859 RPM ratio (pull-down/input) for the first, 1 RPM ratio (pull-down/input) for the second.

Compared with “GATGATTGTTCTCCCAGCTGATGAATTGCGCCCCTCGAGTAAACAAATTTTCCTAATCTTTCTGTTCAAGCGCCATCTAC”, “GATGATTGTTCTCCCAGCTGATGAATTATTGAGCTCGAGTAAACAAATTTTCCTAATCTTTCTGTTCAAGCGCCATCTAC” is lower in binding signal: 0.966 RPM ratio (pull-down/input) for the first, 0.941 RPM ratio (pull-down/input) for the second.

Going from “GATGATTGTTCTCCCAGCTGATGAATTTCCTACCTCGAGTAAACAAATTTTCCTAATCTTTCTGTTCAAGCGCCATCTAC” to “GATGATTGTTCTCCCAGCTGATGAATTACCATTGTCGAGTAAACAAATTTTCCTAATCTTTCTGTTCAAGCGCCATCTAC”, the binding signal rises from 0.823 RPM ratio (pull-down/input) to 1.04 RPM ratio (pull-down/input).
